Measurements from the supplement of paper PMC3484114.
± gives the standard deviation.

What follows are compounds tested on OVCAR-3-derived ovarian cancer stem-like cells (spheroids) (assay: cell growth relative to untreated control; higher = more growth (less inhibition)). Conditions: 2.29 µM; 96 h.
Method in brief: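 Stem-like cells derived from OVCAR-3 spheroids were dissociated with trypsin and seeded at 50,000 cells/mL in stem cell medium in ultra-low attachment 96-well plates, then preincubated for 24 h. Each compound was added at 2.29 uM to 4 replicate wells and left for 96 h at 37°C, 5% CO2. Viability came from TOX8 resazurin fluorescence (ex 560/em 590 nm) read after 4 h. Percent growth was expressed relative to untreated wells, after blank subtraction and removal of outliers by the Grubbs test.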

**Q.** `NC(=O)N/N=C1\CC2C3CC4C2C4C13` (stereo unspecified) was tested. Which cell growth did it give?
**A.** 106 ± 20%

**Q.** With `CC(C)C(C)C=CC(C)C1CCC2C3=CC=C4CC(O)CCC4(C)C3CCC21C` (stereo unspecified) as the compound, how does the cell growth read?
**A.** 97.6 ± 23%

**Q.** For `N#CC(=C1C=CC(=NO)C=C1)c1ccc(Cl)cc1`, which cell growth is on record?
**A.** 91.1 ± 17%

**Q.** `O=C1NC(c2cccc3ccccc23)Nc2ccc(Cl)cc21` (stereo unspecified) was tested. Which cell growth did it give?
**A.** 99.5 ± 9.1%

**Q.** How did the cell growth turn out when `Cc1nn(-c2ccccc2)c2c1CC(=O)Nc1ccccc1-2` was run?
**A.** 114 ± 32%

**Q.** Which cell growth does the source give for `CN1c2c(nc(N)[nH]c2=O)NCC1CCNc1ccc(C(=O)NC(CCC(=O)O)C(=O)O)cc1` (stereo unspecified) here?
**A.** 101 ± 20%

**Q.** With `COc1nc(N)nc2nc[nH]c12` as the compound, how does the cell growth read?
**A.** 91.9 ± 17%

**Q.** For `O=C(NC(=O)c1c(Cl)nc2sccn12)Nc1ccc(Cl)cc1`, which cell growth is on record?
**A.** 136 ± 25%

**Q.** `c1ccc2c(c1)nnn1c3cnccc3nc21` was tested. Which cell growth did it give?
**A.** 58.8 ± 9.3%

**Q.** Which cell growth does the source give for `COC(C(=O)C(O)C(C)O)C1Cc2cc3cc(OC4CC(OC5CC(O)C(O)C(C)O5)C(O)C(C)O4)c(C)c(O)c3c(O)c2C(=O)C1OC1CC(OC2CC(OC3CC(O)C(OC)C(C)O3)C(O)C(C)O2)C(O)C(C)O1` (stereo unspecified) here?
**A.** 54.3 ± 53%

**Q.** `CC(C)[Si]1(C(C)C)OCC2OC(n3cnc4c(N)ncnc43)C(N)C2O[Si](C(C)C)(C(C)C)O1` (stereo unspecified) was tested. Which cell growth did it give?
**A.** 85.1 ± 22%

**Q.** With `[Cl][Pt+2][Cl].[NH-]C1CCCCC1[NH-]` (stereo unspecified) as the compound, how does the cell growth read?
**A.** 98.5 ± 28%

**Q.** Which cell growth does the source give for `C[n+]1ccc(Nc2ccc(NC(=O)c3ccc(Nc4cc[n+](C)c5ccc([N+](=O)[O-])cc45)cc3[N+](=O)[O-])cc2)cc1` here?
**A.** 70 ± 17%

**Q.** How did the cell growth turn out when `CC(=O)C1=C(O)C2(O)C(=O)c3c(c(C)c4ccc(C)c(O)c4c3O)CC2C(N)C1=O` (stereo unspecified) was run?
**A.** 118 ± 30%

**Q.** With `O=Cc1cc([N+](=O)[O-])no1` as the compound, how does the cell growth read?
**A.** 115 ± 26%

**Q.** With `COC1=CC(=O)c2c(ccc3ncnc(N)c23)C1=O` as the compound, how does the cell growth read?
**A.** 79.1 ± 20%
